Test [1] concerns the target Glucocorticoid receptor (Homo sapiens) (UniProt P04150). The test can be described thus: GR-GFP Redistribution (AID 450;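 active = compounds whose dose series gives a full or clear partial fitted curve of increased nuclear translocation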; note: potency is the fitted concentration of half-maximal effect). The settings on record: U2OS GR-GFP nuclear translocation, laser cytometry, 2 h.
The target of test [2] is Mitogen-activated protein kinase 10 (Mus musculus) (UniProt Q61831). The test can be described thus: JNK3 AlphaScreen Assay (AID 530; active = well fitted curve in either direction with a large enough effect, not every such curve was filed as active;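 note: kinase came from lysate of stimulated human HepG2 cells; signal reports phosphorylation of biotinylated GST-cJun 1-79 at Ser73 with 10 µM ATP; % is set by controls: 0 for no effect and ±100 for the full control effect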). The gist of the method:
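qHTS titrations with 15 min compound pre-incubation before adding ATP (10 uM final). Read-out: AlphaScreen of Ser73-phosphorylated biotin-GST-cJun using HepG2 lysate JNK3 activated by IL-1β and TNFα.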
For orientation: Bead proximity is the source of the signal in Alpha formats.

Test [3] has as its target 3',5'-cyclic-AMP phosphodiesterase 4B (Homo sapiens) (UniProt Q07343). The test can be described thus: qHTS Assay for Inhibitors of PDE-IV (AID 607; active = well fitted activation curve with a large enough effect in the main read-out, with a control signal flat, not every such curve was filed as active; note: potency is the fitted concentration of half-maximal effect). A digest of the protocol:
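Cell-based read-out of cAMP via a modified cyclic nucleotide-gated channel and membrane potential dye (535/590 nm) in HEK293 cells expressing PDE4 endogenously. Compounds tested up to 22.9 uM final; 100 uM RO 20-1724 reference.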

Test [4] is described as follows: qHTS Assay for Lipid Storage Modulators (AID 1519; calls by dose curve). The settings on record: Drosophila S3 cells, BODIPY lipid droplet/cell ratio, laser cytometry, cells loaded with oleic acid. A digest of the protocol:
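Cells seeded at 5,000 per well were treated with compounds over a concentration series and loaded with oleic acid (400 uM, as added). Lipid droplet fluorescence (488 nm excitation, 500-530 nm channel) was read by laser-scanning cytometry and normalized to 20 uM Triacsin C.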
A general note: In qHTS, concentration-response curves come from the screen itself.

Test [5] concerns the target Ubiquitin carboxyl-terminal hydrolase 1 (Homo sapiens) (UniProt O94782). The test can be described thus: Inhibitors of USP1/UAF1: Pilot qHTS (AID 504865).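 Note: rhodamine fluorescence freed from ubiquitin-rhodamine substrate followed over time; top concentration of the series differs between compounds; % is set by controls: 0 for no effect and ±100 for the full control effect; nearly all actives have a fitted effect of over 35% in size.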 The gist of the method: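 USP1/UAF1 complex (1nM) preincubated with compound 15 min at room temperature, then Ub-Rho substrate (150nM final) added. Fluorescence read kinetically at 480/540 nm, 6 reads every 60 seconds. Buffer: 50mM HEPES pH 7.8, 0.5mM EDTA, 0.1 mg/ml BSA, 1mM TCEP, 0.01% Tween-20.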

The target in test [6] is DNA dC->dU-editing enzyme APOBEC-3G (Homo sapiens) (UniProt Q9HC16). The test can be described thus: qHTS for inhibitors of Vif-A3G interactions: Validation (AID 588379). For activity change, negative = inhibition: 0% is about no effect. Note: potency is the fitted concentration of half-maximal effect. A digest of the protocol: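 Yellow fluorescence (Ex 488, Em 500-530) of Vif-coexpressing HeLa A3G-eYFP cells, scanned by Acumen cytometer, reports blocked A3G degradation. Cells plated at 700/well overnight at 37 deg C before compound addition, then a further overnight compound incubation at 37 deg C.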

In test [7] the test system is Zika virus NS2B-NS3 protease. The test can be described thus: Primary screen GU AMC qHTS for Zika virus inhibitors (AID 1347154).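 Note: 0% = no-inhibitor control and -100% = no-enzyme control; nearly all actives have a fitted effect of over 70% in size.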 A digest of the protocol: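 Fluorogenic AMC-substrate cleavage by noncovalent NS2B-NS3 protease complex (25 nM, pH 8.0 Tris buffer with Tween 20) followed for 15 minutes at room temperature (~20% conversion). Percent inhibition from ex340/em450 signal change, fitted by 4-parameter Hill equation.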

Test [8] can be described thus: Primary qHTS for small molecule stabilizers of the endoplasmic reticulum resident proteome: Secreted ER Calcium Modulated Protein (SERCaMP) assay (AID 1508630). Note: % is set by controls: 0 for no effect and ±100 for the full control effect. A digest of the protocol: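 The SH-SY5Y reporter protocol was run at 3 concentrations up to 38.3 uM (primary) or 11 concentrations (follow-up): 16 h compound, 100 nM thapsigargin for 4 h, then extracellular luciferase luminescence.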

For test [9], the target named is Glucocorticoid receptor (Homo sapiens) (UniProt P04150). The test can be described thus: GR-EFC Redistribution (AID 451; calls by dose curve; note: potency is the fitted concentration of half-maximal effect). The settings on record: CHO-K1 GR-EFC translocation, beta-gal luminescence, 2 h. The gist of the method: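 Translocation of GR-ED fusion to nuclear EA restores b-gal, read by luminescence after 1 h room-temperature detection. Engineered CHO-K1 biosensor cells, 1,000/well, exposed 2 h at 37 C to titrations up to 46 uM final.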

Test [10] concerns the target Cytochrome P450 1A2 (Homo sapiens) (UniProt P05177). The test can be described thus: p450-cyp1a2 (AID 410; calls by dose curve; note: potency is the fitted concentration of half-maximal effect;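 for activity change, negative = inhibition: -100% = full effect of reference inhibitor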). A digest of the protocol: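 Luminescent demethylation readout: Luciferin-ME (100uM, equal to Km) turned over by 20nM CYP1A2 for 60 min at room temperature after NADPH regeneration addition, following 10 min compound preincubation. Normalization used 57 uM furafylline as full inhibition.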

Test [11] is described as follows: NFAT Signaling Pathway (AID 444; active = well fitted curve in either direction with a large enough effect, not every such curve was filed as active;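 note: carbachol stimulus at about its EC50 of 1 µM final; % is set by controls: 0 for no effect and ±100 for the full control effect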). The settings on record: Jurkat NFAT-bla M1, carbachol, beta-lactamase ratio, 5 h. The gist of the method: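 Read-out: CCF4 FRET ratio (460 nm/530 nm) after 1 h RT dye loading, used for %activity and AC50 from titration series. Cells: Jurkat NFAT-β-lactamase/M1 line, treated with compound plus 1 uM carbachol for 5 h, 37 °C.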
The target of test [12] is Guanine nucleotide-binding protein G(i) subunit alpha-1 (Homo sapiens) (UniProt P63096). The test can be described thus: qHTS Assay for Inhibitors of RGS12 GoLoco Motif Activity (Green Fluorophore) (AID 879).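 Note: 0% = labeled peptide with Gαi1 and full inhibition = labeled peptide alone without protein; negative values mean loss of peptide binding seen as reduced polarization.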 The gist of the method: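 A drop in FITC polarization marked displacement of the FITC-tagged RGS12 GoLoco peptide (10 nM) from Gαi1 (50 nM). Compounds were incubated 10 min at room temperature in Tris pH 7.5 buffer containing 150 mM NaCl, 0.1 mM GDP and 0.05% NP40; unlabeled peptide titration served as control.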

For test [13], the target named is Muscarinic acetylcholine receptor M1 (Rattus norvegicus) (UniProt P08482). The test can be described thus: qHTS Assay for Antagonists of Acetylcholine Muscarinic M1 Receptor: Measurement of IP-One Response (AID 944). Note: nearly all actives have a fitted effect of over 75% in size. The gist of the method: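 IP1 accumulation measured via TR-FRET between d2-IP1 and Eu-cryptate anti-IP1 antibody after carbachol (200 nM, EC80) stimulation for 30 min; rat M1-transfected CHO cells received compound 10 min before agonist.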

Test [14] addresses Pyruvate kinase (Leishmania mexicana) (UniProt Q27686). The test can be described thus: qHTS Validation Assay for Inhibitors of Leishmania Mexicana Pyruvate Kinase (AID 945).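 Note: 0% = DMSO only neutral control wells.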 A digest of the protocol:
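Compounds are tested as eight-point concentration series. Reactions contain 0.2 nM LmPYK E451W, 0.5 mM PEP, 0.1 mM ADP, 7 mM MgCl2 and 50 mM KCl at pH 7.2, run 1 h at room temperature, then read by PKLight luminescence.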

Test [15] has as its target Pyruvate kinase PKM (Homo sapiens) (UniProt P14618). The test can be described thus: qHTS Assay for Activators of Human Muscle Pyruvate Kinase (AID 954; active = well fitted curve in the direction sought with a large enough effect, not every such curve was filed as active;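 note: 0% = uninhibited enzyme and -100% = no enzyme or full thiadiazolimine inhibition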). The gist of the method: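 ATP production by PKM2 detected via luciferase luminescence after 1 h room-temperature reaction (0.1 nM enzyme, PEP at Km 0.5 mM, ADP 0.1 mM, pH 7.2 imidazole buffer). Inhibition scaled to no-enzyme control; activation referenced to 0.3 nM enzyme wells.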

Test [16] deals with Alpha-galactosidase (Coffea arabica) (UniProt Q42656). The test can be described thus: Counterscreen for Glucocerebrosidase Inhibitors: qHTS Assay for Coffee Bean alpha-Galactosidase at pH 4.5 (AID 957).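 Note: plate controls were enzyme alone for no effect and no enzyme for full effect.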 The gist of the method: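 Fluorogenic qHTS at pH 4.5 (citrate buffer with Tween-20): 2 nM enzyme, 80 uM 4-MU-alpha-galactoside substrate, compound titrated 0.7 nM to 77 uM, 20 min room temperature. Glycine/NaOH stop; 4-MU read Ex 365/Em 440; Hill-equation AC50 against no-enzyme and enzyme controls.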

The target of test [17] is Alpha-galactosidase A (Homo sapiens) (UniProt P06280). The test can be described thus: Counterscreen for Glucocerebrosidase Inhibitors: qHTS Assay for Human alpha-Galactosidase at pH 4.5 (AID 992). Note: 0% is about no effect. A digest of the protocol:
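Fluorogenic 1536-well qHTS at pH 4.5 (citrate, Tween-20): 2 nM enzyme, 80 uM 4-MU-alpha-galactoside, 20 min room temperature, NaOH/glycine stop. Titration 0.7 nM to 77 uM, data normalized to no-enzyme and full-activity controls, Hill-fitted AC50.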

Test [18] concerns the target alpha-glucosidase (Oryza sativa, rice) (UniProt Q653V4). The test can be described thus: Counterscreen for Glucocerebrosidase Inhibitors: qHTS Assay for Rice alpha-Glucosidase at pH 5.0 (AID 997).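 Note: 0% = full activity with enzyme and -100% = basal without enzyme.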 A digest of the protocol: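 Endpoint fluorogenic assay at pH 5.0: compounds (0.7 nM to 77 uM) titrated against 4 nM rice enzyme and 400 uM 4-MU-alpha-glucoside for 20 min at room temperature; NaOH/glycine stop, read ex 365/em 440 nm, Hill-fitted AC50.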
In general terms: The purpose of a counterscreen is to sort out artefacts and off-target activity.

For test [19], the target named is Alpha-galactosidase (Coffea arabica) (UniProt Q42656). The test can be described thus: Counterscreen for Glucocerebrosidase Inhibitors: qHTS Assay for Coffee Bean alpha-Galactosidase at pH 5.9 (AID 998).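 Note: plate controls were uninhibited enzyme for no effect and no-enzyme basal signal for full effect.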 A digest of the protocol:
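Fluorogenic 4-MU substrate hydrolysis, 80 uM substrate and 2 nM coffee bean alpha-galactosidase, pH 5.9 citrate buffer, 20 min at room temperature, then NaOH/glycine stop. Titration 0.7 nM–77 uM, normalized to no-enzyme and enzyme controls, AC50 via Hill equation.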

Test [20] is described as follows: Stat Signaling Pathway (AID 446; active = well fitted curve in either direction with a large enough effect, not every such curve was filed as active;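 note: ME-180 cervical cancer cells given 40 pM IL-6 alongside compound; SIE-controlled beta-lactamase reporter measured as 460/530 nm FRET emission ratio; % is set by controls: 0 for no effect and ±100 for the full control effect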). The gist of the method:
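FRET read-out (405 nm excitation, 460/530 nm emission) of a beta-lactamase reporter under a STAT-inducible element in ME-180 cervical carcinoma cells. Cells with compound receive 40 pM IL-6 for 5 h. Values are normalised to AC90 stimulation and AC90 JAK-inhibitor controls.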

[21] abbreviates: measured here: cell count channel max response.
[22] abbreviates: measured here: lipid channel max response.

“And” between values parts separate entries of the source, which are not always exact repeats. Equal values may be shown once. Inconclusive results are not listed. The source made the active and inactive calls. Unless noted, calls come from the whole dose curve; as a rule, active = well fitted curve in the direction sought with a large enough effect; inconclusive = small, poorly fitted or top-dose-only effect, or another doubt; inactive = no such curve, though single readings can be large; an effect the other way counts as inactive or inconclusive.

The source of these data is PubChem BioAssay (NCATS).

Chain of Alpha-galactosidase (Coffea arabica) (Q42656 whole entry, looked up): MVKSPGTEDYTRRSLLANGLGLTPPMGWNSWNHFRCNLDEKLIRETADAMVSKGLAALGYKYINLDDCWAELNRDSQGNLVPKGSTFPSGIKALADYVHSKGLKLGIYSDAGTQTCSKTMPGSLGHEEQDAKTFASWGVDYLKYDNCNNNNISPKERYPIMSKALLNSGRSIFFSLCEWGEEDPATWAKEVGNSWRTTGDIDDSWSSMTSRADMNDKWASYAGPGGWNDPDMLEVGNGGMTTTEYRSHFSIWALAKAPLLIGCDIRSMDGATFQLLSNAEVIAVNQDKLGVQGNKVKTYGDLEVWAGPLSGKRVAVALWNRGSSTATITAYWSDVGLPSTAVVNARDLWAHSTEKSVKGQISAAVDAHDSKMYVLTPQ
Chain of Cytochrome P450 1A2 (Homo sapiens) (P05177 whole entry, looked up): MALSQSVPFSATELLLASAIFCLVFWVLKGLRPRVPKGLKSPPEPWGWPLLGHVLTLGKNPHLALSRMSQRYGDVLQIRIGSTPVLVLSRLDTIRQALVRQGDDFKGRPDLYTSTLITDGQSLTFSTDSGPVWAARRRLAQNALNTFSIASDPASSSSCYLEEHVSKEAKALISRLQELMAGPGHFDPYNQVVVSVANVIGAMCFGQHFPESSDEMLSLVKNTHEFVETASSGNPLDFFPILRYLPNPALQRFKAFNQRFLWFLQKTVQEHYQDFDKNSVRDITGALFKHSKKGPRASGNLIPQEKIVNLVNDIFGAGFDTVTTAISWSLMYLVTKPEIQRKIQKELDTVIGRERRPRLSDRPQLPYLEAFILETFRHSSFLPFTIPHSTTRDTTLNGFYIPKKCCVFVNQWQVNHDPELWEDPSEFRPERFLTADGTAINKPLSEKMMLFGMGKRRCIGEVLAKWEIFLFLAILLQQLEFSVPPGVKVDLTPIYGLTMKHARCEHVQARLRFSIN
Chain of Glucocorticoid receptor (Homo sapiens) (P04150 whole entry, looked up, the tested form may be a part): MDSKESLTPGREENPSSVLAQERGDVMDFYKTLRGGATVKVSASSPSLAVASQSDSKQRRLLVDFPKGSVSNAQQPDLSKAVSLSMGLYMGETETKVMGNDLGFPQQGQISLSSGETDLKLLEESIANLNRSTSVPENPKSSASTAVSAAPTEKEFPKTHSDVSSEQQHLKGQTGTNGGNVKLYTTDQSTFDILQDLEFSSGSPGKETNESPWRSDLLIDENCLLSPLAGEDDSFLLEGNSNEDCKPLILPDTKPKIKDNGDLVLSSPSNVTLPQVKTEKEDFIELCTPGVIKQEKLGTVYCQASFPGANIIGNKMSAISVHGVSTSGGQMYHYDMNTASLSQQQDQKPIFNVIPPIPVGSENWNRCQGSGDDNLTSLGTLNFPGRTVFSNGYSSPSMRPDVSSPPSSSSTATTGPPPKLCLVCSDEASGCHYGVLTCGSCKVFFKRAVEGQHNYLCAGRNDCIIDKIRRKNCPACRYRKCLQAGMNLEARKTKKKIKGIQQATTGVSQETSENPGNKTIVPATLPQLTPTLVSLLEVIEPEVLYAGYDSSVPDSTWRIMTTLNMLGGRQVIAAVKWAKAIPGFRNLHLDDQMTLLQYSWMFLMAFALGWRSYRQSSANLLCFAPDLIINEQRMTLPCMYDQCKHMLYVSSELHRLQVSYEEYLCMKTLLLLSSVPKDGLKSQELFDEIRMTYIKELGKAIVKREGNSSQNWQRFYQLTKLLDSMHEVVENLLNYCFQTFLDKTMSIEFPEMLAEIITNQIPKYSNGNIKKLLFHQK
Chain of DNA dC->dU-editing enzyme APOBEC-3G (Homo sapiens) (Q9HC16 whole entry, looked up): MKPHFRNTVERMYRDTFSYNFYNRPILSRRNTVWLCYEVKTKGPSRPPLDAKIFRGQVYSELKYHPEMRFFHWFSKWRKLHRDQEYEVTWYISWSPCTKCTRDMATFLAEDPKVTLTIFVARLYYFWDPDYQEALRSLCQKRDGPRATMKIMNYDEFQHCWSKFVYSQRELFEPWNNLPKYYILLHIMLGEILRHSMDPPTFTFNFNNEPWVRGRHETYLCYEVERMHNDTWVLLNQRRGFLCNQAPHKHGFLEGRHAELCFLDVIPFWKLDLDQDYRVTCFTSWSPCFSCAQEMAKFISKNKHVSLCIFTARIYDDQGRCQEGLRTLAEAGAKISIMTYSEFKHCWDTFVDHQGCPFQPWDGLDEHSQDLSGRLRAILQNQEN
Chain of 3',5'-cyclic-AMP phosphodiesterase 4B (Homo sapiens) (Q07343 whole entry, looked up): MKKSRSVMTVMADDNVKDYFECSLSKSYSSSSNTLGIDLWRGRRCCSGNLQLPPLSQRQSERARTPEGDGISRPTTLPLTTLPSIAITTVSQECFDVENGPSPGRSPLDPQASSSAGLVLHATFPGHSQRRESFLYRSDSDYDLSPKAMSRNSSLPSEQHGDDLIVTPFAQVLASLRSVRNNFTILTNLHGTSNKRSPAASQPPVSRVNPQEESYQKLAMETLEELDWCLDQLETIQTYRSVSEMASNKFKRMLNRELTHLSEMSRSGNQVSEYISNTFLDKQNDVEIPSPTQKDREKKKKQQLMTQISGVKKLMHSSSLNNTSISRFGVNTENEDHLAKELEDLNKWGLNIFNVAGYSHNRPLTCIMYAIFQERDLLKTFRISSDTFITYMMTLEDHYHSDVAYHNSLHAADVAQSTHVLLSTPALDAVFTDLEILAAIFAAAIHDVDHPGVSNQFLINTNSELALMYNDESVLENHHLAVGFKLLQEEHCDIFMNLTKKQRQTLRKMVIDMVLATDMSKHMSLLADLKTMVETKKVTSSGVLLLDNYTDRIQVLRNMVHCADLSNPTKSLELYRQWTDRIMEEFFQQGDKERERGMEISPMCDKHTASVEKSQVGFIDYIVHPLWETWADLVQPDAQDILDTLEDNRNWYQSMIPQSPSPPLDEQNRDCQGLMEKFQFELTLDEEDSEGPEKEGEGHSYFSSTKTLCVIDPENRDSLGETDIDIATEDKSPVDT
Chain of Ubiquitin carboxyl-terminal hydrolase 1 (Homo sapiens) (O94782 whole entry, looked up): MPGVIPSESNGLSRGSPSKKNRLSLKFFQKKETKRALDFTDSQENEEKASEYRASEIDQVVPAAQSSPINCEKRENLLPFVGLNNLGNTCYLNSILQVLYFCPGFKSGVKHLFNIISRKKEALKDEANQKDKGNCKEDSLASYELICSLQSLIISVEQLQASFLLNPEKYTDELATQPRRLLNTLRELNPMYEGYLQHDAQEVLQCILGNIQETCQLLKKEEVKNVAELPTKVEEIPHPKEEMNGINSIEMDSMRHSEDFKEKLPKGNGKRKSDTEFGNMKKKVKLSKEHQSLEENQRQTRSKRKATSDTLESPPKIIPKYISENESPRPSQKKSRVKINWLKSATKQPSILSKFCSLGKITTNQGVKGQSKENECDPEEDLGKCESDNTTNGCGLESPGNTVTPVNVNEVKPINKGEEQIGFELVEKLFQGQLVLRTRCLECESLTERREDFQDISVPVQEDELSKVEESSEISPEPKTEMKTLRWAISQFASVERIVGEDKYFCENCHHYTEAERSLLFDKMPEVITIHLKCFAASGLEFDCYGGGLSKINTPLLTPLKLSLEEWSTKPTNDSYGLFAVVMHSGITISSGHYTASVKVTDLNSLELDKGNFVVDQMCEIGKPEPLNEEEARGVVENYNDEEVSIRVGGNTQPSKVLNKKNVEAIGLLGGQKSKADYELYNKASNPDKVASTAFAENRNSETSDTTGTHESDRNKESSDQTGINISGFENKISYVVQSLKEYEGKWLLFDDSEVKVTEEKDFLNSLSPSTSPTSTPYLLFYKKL
Chain of Muscarinic acetylcholine receptor M1 (Rattus norvegicus) (P08482 whole entry, looked up): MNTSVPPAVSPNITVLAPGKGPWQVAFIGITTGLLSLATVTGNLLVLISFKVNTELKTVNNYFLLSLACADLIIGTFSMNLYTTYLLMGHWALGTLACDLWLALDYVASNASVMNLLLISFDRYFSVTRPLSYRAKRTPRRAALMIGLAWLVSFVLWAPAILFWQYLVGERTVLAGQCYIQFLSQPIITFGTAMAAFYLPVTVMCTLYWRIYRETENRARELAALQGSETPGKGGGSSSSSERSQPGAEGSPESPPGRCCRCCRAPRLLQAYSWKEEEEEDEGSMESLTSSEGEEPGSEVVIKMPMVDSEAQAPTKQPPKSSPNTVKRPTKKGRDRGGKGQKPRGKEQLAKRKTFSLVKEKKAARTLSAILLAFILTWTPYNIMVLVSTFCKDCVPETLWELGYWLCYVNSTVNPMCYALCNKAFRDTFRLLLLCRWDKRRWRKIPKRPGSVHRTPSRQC
Chain of Guanine nucleotide-binding protein G(i) subunit alpha-1 (Homo sapiens) (P63096 whole entry, looked up): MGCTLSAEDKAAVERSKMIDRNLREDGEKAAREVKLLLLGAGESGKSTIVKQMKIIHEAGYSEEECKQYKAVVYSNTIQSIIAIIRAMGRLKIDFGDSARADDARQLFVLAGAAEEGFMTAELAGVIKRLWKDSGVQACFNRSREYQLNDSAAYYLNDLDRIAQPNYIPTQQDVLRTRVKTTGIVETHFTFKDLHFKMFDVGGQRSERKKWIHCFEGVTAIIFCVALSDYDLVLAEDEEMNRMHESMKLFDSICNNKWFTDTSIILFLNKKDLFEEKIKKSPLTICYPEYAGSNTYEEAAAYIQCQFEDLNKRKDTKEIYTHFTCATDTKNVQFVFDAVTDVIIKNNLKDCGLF
Chain of Pyruvate kinase PKM (Homo sapiens) (P14618 whole entry, looked up): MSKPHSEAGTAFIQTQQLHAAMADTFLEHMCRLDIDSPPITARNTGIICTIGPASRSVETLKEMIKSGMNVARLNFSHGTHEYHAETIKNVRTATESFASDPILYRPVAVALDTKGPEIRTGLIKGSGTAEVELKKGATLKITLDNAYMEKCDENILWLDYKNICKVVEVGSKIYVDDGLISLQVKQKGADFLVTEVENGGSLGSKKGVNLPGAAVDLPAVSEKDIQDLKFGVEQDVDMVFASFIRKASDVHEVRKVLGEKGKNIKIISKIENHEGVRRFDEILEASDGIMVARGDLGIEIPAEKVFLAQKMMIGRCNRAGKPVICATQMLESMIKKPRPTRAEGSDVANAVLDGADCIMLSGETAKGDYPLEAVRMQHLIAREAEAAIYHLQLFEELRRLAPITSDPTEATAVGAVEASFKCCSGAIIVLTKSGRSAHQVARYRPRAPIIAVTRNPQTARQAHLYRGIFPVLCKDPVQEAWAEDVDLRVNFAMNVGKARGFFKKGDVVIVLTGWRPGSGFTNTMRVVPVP

On to `CNCC/C=C\c1cccnc1`, for which the Potency in test [1] was > 46 µM (inactive). Moreover, the outcome in [2] was inactive. Also, the Potency result in [3], in test [5], in [6], in test [7] and in [8] was “inactive” throughout. Further, the activity change, negative = inhibition in test [4] (at 57.5 µM (top of the series)) was 4.36% (inactive). In addition, the max response in test [4] (setting [21]) was -7.59%; in [4] (setting [22]) it was -3.17%.
Take `CN1Cc2ccccc2[C@@H]2c3cccc4[nH]cc(c34)C[C@H]21`: the results for the Potency in [1], in test [9] and in [6] were > 46 µM (inactive), > 46 µM (inactive) and 26.6 µM (active), respectively. The Potency result in test [7] and in [8] was “inactive” each time.
As for `NC(N)=Nc1ccc2[nH]c3c(c2c1)C[C@]1(O)[C@@H]2Cc4ccc(O)c5c4[C@]1(CCN2CC1CC1)[C@@H]3O5`, the Potency entry in test [10], in [3], in [6], in [7] and in test [8] was “inactive” each time. The Potency in [1] and in [9] was > 46 µM (inactive) in each case. The result in [2] was inactive. The activity change, negative = inhibition in [4] (at 57.5 µM (top of the series)) is -1.94% (inactive). Also, the max response in test [4] (setting [21]) came to 2.17%; in [4] (setting [22]), 1.06%.
Turning to `c1ccc(C[C@@H](c2ccccc2)N2CCCCC2)cc1`, the results for the Potency in test [10], in test [1] and in test [3] were 15.8 µM (active), > 46 µM (inactive) and 4.77 µM (active), respectively. In addition, the call in [2] was inactive. In test [4] (at 57.5 µM (top of the series)), the activity change, negative = inhibition is -5.07% (inactive). Besides, the max response is -11.4% in test [4] (setting [21]) and -18.1% in test [4] (setting [22]). Besides, the Potency entry in [5], in test [7] and in [8] was “inactive” in each case.
For the compound `c1cncc(C2CCCCN2)c1` (stereo not given), in test [4] (at 57.5 µM (top of the series)), the activity change, negative = inhibition was 4.14% (inactive). Besides, the max response amounted to 15% in [4] (setting [21]) and 20.8% in test [4] (setting [22]). For the same compound, the Potency result in [5], in test [7] and in test [8] was “inactive” each time.
On to `CC[C@]1(C2=NCCN2)Cc2ccccc2O1`, for which the activity change, negative = inhibition in [11] (at 38 µM (top of the series)) was -18.1% (inactive); in test [4] (at 57.5 µM (top of the series)) it was 2.09% (inactive). Besides, the result in [2], in test [12], in test [14], in test [15], in test [16] and in [17] was inactive. Further, the call in test [18] and in test [19] was inactive. Further, the Potency entry in [3], in test [13], in test [6], in test [7] and in [8] was “inactive” each time. For the same compound, the max response in test [4] (setting [21]) was determined as 4.62%; in test [4] (setting [22]), 7.07%.
`c1ccc2c(c1)OC[C@@H](C1=NCCN1)O2`: the Potency entry in [10], in test [3], in test [13], in [6], in test [7] and in test [8] was “inactive” in each case. In addition, the activity change, negative = inhibition in test [11] (at 17.2 µM (top of the series)) was -9.57% (inactive); in test [11] (at 38 µM (top of the series)), -27.1% (inactive); in test [4] (at 25.7 µM (top of the series)), 1.16% (inactive). The call in [20], in test [2], in [12], in test [14], in test [15] and in test [17] was inactive. Moreover, the compound was classed as inactive in test [18] and in test [19]. Further, the Potency was > 46 µM (inactive) and > 20.6 µM (inactive) in test [1]; > 46 µM (inactive) and > 20.6 µM (inactive) in [9]. Besides, the values for the max response in [4] (setting [21]) and in [4] (setting [22]) were -0.675% and -5.05%, respectively.
